Assay outcomes from PubChem.
In the library only some 4.5% were active in any assay of this set; here they are far more common.
ALR H2O2 inh: inhibitors of human sulfhydryl oxidase ALR. purified ALR, DTT oxidation, H2O2 HRP-luminol luminescence. 290,000 compounds, 3.8% hits. P55789. inhibition, % (concentration not given with the values). AID 485317;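 active = mean replicate inhibition above about 79%, with every replicate also reaching it, limit read from the data; inconclusive = only one of the two criteria met; inactive = mean below limit and not every replicate reaching it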
Target sequence (P55789 whole entry, looked up): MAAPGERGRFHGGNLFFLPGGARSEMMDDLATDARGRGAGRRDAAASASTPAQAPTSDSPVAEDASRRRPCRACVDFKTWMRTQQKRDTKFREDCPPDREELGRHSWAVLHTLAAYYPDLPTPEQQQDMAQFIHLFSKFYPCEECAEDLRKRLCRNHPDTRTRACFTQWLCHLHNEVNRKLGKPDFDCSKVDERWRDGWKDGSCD
HDAC3 inhib: human HDAC3 inhibition; recombinant HDAC3, fluorogenic peptide/trypsin coupled, fluorescence; inhibition, % at 8.3 µM; 320,000 compounds, 0.15% hits; in the data active = inhibition above about 26%, passing the limit was not always enough; inconclusive = no clear call, values can overlap the other calls
Rtt109 HAT inh: C. albicans Rtt109 histone acetyltransferase inhibition | AID 540336 | purified Rtt109/Vps75, ThioGlo CoA-SH fluorescence, 4 h | inhibition, % at 34.9 µM | 330,000 compounds, 0.16% hits;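 active = inhibition of at least 50% in every replicate; inconclusive = best replicate reaches 50% inhibition but some replicates fall short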
Target sequence (Q5AAJ8 whole entry, looked up): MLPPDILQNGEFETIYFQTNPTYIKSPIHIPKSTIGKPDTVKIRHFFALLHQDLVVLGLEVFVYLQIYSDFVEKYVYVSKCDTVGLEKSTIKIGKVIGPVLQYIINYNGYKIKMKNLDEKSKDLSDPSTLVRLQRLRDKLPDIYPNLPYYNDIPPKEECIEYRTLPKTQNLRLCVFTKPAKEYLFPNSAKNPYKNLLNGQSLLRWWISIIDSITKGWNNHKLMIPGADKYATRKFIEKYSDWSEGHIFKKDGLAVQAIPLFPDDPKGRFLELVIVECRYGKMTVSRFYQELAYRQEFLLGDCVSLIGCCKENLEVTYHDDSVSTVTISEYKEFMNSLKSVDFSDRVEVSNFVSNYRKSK
Efflux pump inh: antifungal efflux pump inhibition, Nile Red retention; S. cerevisiae Candida pump triplex; inhibition, % at 10 µM; 330,000 compounds, 0.44% hits; AID 485275;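 active = plate passing quality check with inhibition over a set limit, or well fluorescence over plate mean plus 4 SD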;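 note: Nile Red retained in pooled yeast measured as flow cytometry median fluorescence; higher means more Nile Red kept so more efflux inhibition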
Rce1 inhib: yeast Ras-converting enzyme inhibition. Q03530. yeast membranes, quenched prenylated peptide cleavage fluorescence. calls only. 290,000 compounds, 0.27% hits. AID 2563;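 active = fall in fluorescence gain of 50% or more versus controls, with final raw signal at or below 3038400; inconclusive = same 50% fall but final raw signal above 3038400; inactive = fall in fluorescence gain under 50%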
GRK2 inh: blocks RNA aptamer binding to human GRK2. bead flow cytometry, FAM-aptamer displacement from GRK2. inhibition of aptamer binding, % at 10 µM. 330,000 compounds, 0.59% hits. AID 488847;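 active = inhibition of aptamer binding above 40%, roughly 3 SD of noise, on plates passing a quality check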;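 note: median bead fluorescence of bound FAM aptamer so fluorescent compounds give negative values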
A number is an active result; n = inactive; u = inconclusive; x = not tested or not shown; + = active, no number.

SMILES	ALR H2O2 inh	HDAC3 inhib	Rtt109 HAT inh	Efflux pump inh	Rce1 inhib	GRK2 inh
Cc1ccc(C)c(S(=O)(=O)Nc2ccc(O)c3ccccc23)c1	85	n	n	n	n	n
CCC(C)c1ccccc1N1CC(C(=O)Nc2ccc(C)c(S(=O)(=O)N3CCOCC3)c2)CC1=O (stereo not drawn)	n	n	n	n	n	n
O=C(c1ccc(Cl)s1)N1CCN(c2ccccc2)CC1	97	n	n	n	n	n
Cc1cc(N)n2ncc(-c3ccccc3)c2n1	90	n	n	n	n	n
O=C(O)c1cccc(N/N=C(\N=Nc2ccccc2)c2ccccc2)c1	98.1	n	n	n	n	n
Cc1ccc(NC(=O)CSc2ccc3c(c2)OCCO3)nc1	97.8	n	n	n	n	n
COc1ccc(-c2nc(CS(=O)(=O)CC(=O)NCCc3cc(OC)ccc3OC)c(C)o2)cc1	98.6	n	n	n	n	n
COc1ccc(NCC(=O)Nc2cccc(S(=O)(=O)N3CCCC3)c2)cc1Cl	n	n	n	n	x	n
CC(C)c1ccc(-c2nnc(SCC(=O)NC3CC3)n2C)cc1	n	n	n	n	n	n
O=C(NCc1ccccc1F)c1ccncc1	x	n	n	n	n	n
CCN(CC(=O)Nc1c(F)cccc1F)C(=O)C1CCN(c2ncnc3sc(C)c(C)c23)CC1	n	n	n	n	n	n
CCN(C(=O)COC(=O)c1cc(-c2ccc3cc(OC)ccc3c2)nc2ccccc12)C1CCS(=O)(=O)C1 (stereo not drawn)	n	n	x	n	n	n
O=C(CSc1nc2ccccc2s1)Nc1cc(C(=O)O)cc(C(=O)O)c1	99	n	n	n	n	n
Cc1ccc(S(=O)(=O)Nc2ccc(C(OC(=O)c3ccccc3[N+](=O)[O-])(C(F)(F)F)C(F)(F)F)cc2)cc1	n	31.1	n	n	n	n
O=C(NCc1ccco1)c1cc(-c2ccccc2)c(N2CCOCC2)s1	87	n	n	n	n	n
COc1cc(/C=N/NC(=O)c2nnn(-c3nonc3N)c2C(C)C)ccc1O	98.9	n	n	n	n	n
CC(=O)C1=C(O)C(=O)N(c2ccc(O)cc2)C1c1cccc([N+](=O)[O-])c1 (stereo not drawn)	83.1	n	n	n	n	n
COc1ccc(CC(=O)Nc2cccc(SC)c2)cc1OC	x	x	n	x	n	x
CCc1noc(C)c1C(=O)NC1CC(C)(C)Cc2c1cnn2-c1ccccc1 (stereo not drawn)	n	n	n	n	x	n
O=C(C1CCC(CNc2c(N3CCOCC3)c(=O)c2=O)CC1)N1CCN(c2ccccc2)CC1 (stereo not drawn)	87	n	n	n	x	n
CCOC(=O)C1CCN(C(=O)CN(c2ccc(OC)cc2)S(=O)(=O)c2c(C)noc2C)CC1	89	n	n	n	n	n
N#Cc1c(SCC(=O)Nc2cccc(C(F)(F)F)c2)sc2c(O)cc(=O)[nH]c12	99	n	n	n	n	n
Cc1cc(/C=C2\SC(=S)NC2=O)c(C)n1-c1cccc(O)c1	n	n	n	0.8	n	n
CCN(CC)C(=O)[C@H]1CC(CC(=O)NCC23CC4CC(CC(C4)C2)C3)C(=O)N2CCc3c([nH]c4ccc(OC)cc34)[C@]12C (stereo partly drawn)	x	x	n	n	x	44
CC1CCCC(NC(=O)CSc2nnc(C(F)(F)F)n2C)C1C (stereo not drawn)	n	n	n	n	x	n
SMILES	ALR H2O2 inh	HDAC3 inhib	Rtt109 HAT inh	Efflux pump inh	Rce1 inhib	GRK2 inh
O=C(O)c1ccccc1NC(c1ccccc1)c1ccc(Cl)cc1 (stereo not drawn)	90.6	n	x	n	n	n
O=C(CSc1nc2ccccc2s1)NCc1cc([N+](=O)[O-])ccc1O	99	n	n	n	n	n
CC1(C)C(CSc2nc3ccccc3[nH]2)C1(Cl)Cl (stereo not drawn)	n	n	n	n	n	n
Cc1ccc2nc(NCCCO)[nH]c2c1	97	n	n	n	n	n
COC(=O)CSc1ccc2c(N)c(C(=O)OC)sc2c1	100	n	n	n	n	n
C#CCN1C(=O)S/C(=C\c2ccc(-c3ccc(C(=O)O)cc3C)o2)C1=O	90.0	n	n	n	n	n
COc1ccc(-c2cc(C(=O)NN)[nH]n2)cc1OC	98.4	n	n	n	x	n
CCC1CCCCN1Cc1nc2c(c(=O)n(C)c(=O)n2C)n1Cc1ccccc1 (stereo not drawn)	n	n	n	n	n	n
O=C(O)c1cccc(S(=O)(=O)Nc2ccc(O)c(Sc3nc4ccccc4s3)c2)c1	99.2	n	n	n	n	n
O=C1NC(CCO)C(=O)NC1CCO (stereo not drawn)	x	x	n	x	x	x
COc1ccc(-c2nc(CS(=O)(=O)CC(=O)NCCc3ccccc3)c(C)o2)cc1	n	n	n	n	n	n
COCc1nnc(NC(=O)c2ccc(S(=O)(=O)N3CCCc4ccccc43)cc2)o1	86	n	n	n	n	n
CC(=O)c1ccc(NC(=O)COC(=O)CCc2ccc(S(=O)(=O)N3CCOCC3)cc2)cc1	x	x	n	n	n	n
CSc1ccc(CN2CCC(n3nccc3NC(=O)c3ccccc3C)CC2)cc1	n	u	n	n	n	n
CC(C)COn1c(=S)[nH]c2ccccc2c1=O	97	n	n	n	x	n
CC(C)CCSc1nnc(N)s1	n	n	n	n	n	n
Cc1n[nH]c(C)c1S(=O)(=O)N(CC(=O)NC1CCCC1)c1ccc(C(C)C)cc1	81	n	n	n	n	n
Cc1cccc(-n2c(-c3csc(C)c3)n[nH]c2=S)c1	n	n	n	n	n	n
CCOC(=O)C1=C(N)Oc2cc(O)ccc2C1c1cccc([N+](=O)[O-])c1 (stereo not drawn)	85	n	n	n	n	n
Cc1cc2cc(CNC(=O)COc3ccccc3)ccc2n1C	n	n	n	n	n	n
CC(=O)c1ccc(NC(=O)CSc2ccc(-c3sc(C)nc3C)nn2)cc1	99	x	n	n	n	n
Cc1ccc(NC(=O)C2CCN(S(=O)(=O)c3cccc4cccnc34)CC2)nc1	95	n	n	n	n	n
COc1ccccc1OCCC(=O)Nc1cccc(S(=O)(=O)N2CCCCC2)c1	x	x	n	n	n	n
COC(=O)c1ccccc1NC(=O)CN1CCN(Cc2ccccc2)CC1	n	n	n	n	n	n
Nc1nnc(SCC(=O)N2CCN(c3cccc(Cl)c3)CC2)n1-c1ccccc1	n	n	n	n	n	n
Cc1cccc(C(=O)OCC(=O)NC(C)CCc2ccccc2)c1O (stereo not drawn)	n	n	n	n	n	n
